Reference: PubChem BioAssay AID1851 (National Center for Advancing Translational Sciences (NCATS), 2009)
The campaign covered roughly 16,000 compounds. About 5,100 (32%) were called active. Another 25% or so got no clear call; they are omitted. The list shows a part of the results. Unmarked numbers belong to inactive results. Calls come from the whole dose curve; as a rule, active = well fitted curve in the direction sought with a large enough effect; inconclusive = small, poorly fitted or top-dose-only effect, or effect the other way; inactive = no such curve, though single readings can be large or run the other way.

What follows are compounds tested against Cytochrome P450 3A4 (Homo sapiens) (UniProt P08684) (assay: Cytochrome panel assay with activity outcomes). Details: recombinant CYP, pro-luciferin dealkylation, luminescence, p450-cyp3a4; series mostly up to 57.1 µM; activity, negative = inhibition: at the top concentration.
Chain of Cytochrome P450 3A4 (Homo sapiens) (P08684 whole entry, looked up): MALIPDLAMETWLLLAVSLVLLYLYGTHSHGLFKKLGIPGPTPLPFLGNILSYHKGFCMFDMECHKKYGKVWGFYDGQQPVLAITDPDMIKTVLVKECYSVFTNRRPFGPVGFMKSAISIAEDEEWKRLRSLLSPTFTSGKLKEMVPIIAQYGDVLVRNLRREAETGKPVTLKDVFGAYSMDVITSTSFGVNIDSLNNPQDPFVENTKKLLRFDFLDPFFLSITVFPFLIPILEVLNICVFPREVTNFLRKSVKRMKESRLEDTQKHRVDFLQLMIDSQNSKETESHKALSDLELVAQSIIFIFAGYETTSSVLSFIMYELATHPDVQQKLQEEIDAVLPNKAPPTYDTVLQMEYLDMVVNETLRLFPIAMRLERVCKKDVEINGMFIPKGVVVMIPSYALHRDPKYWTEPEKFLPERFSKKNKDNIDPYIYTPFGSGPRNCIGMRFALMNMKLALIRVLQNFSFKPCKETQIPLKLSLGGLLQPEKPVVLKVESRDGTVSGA
% is set by controls: 0 for no effect and ±100 for the full control effect.

Row | SMILES | activity, negative = inhibition | AC50
1 | Cn1nc(C(F)(F)F)c(/C=N/OC(=O)c2ccc(Cl)cc2)c1Cl | -0.892% | 
2 | CN1CCN(c2ccc([N+](=O)[O-])cc2C(=O)N2CCOCC2)CC1 | -0.527% | 
3 | Cc1ccc(C)c(S(=O)(=O)N2CCC(c3nc4c(nnn4Cc4ccc(F)cc4)c(=O)[nH]3)CC2)c1 |  | 6.31 µM (active)
4 | CN(C)S(=O)(=O)c1cc([N+](=O)[O-])ccc1N1CCCCCC1 |  | 12.6 µM (active)
5 | COc1ccc(NC(=O)c2ccc(-c3ccc(-c4noc(C)n4)cc3C)cc2)cc1N1CCN(C)CC1 | -16.4% | 
6 | Nn1c(SCC(=O)N2CCOCC2)nnc1-c1ccccc1Cl | 14.8% | 
7 | O=C(/C=C/c1ccccc1)N/C(=C/c1ccccc1)C(=O)Nc1ccccc1O |  | 14.1 µM (active)
8 | C[C@@H](C(=O)Nc1ccc2ccccc2c1)[C@@H]1C[C@@]1(C)[C@@H](NC(=O)OCc1ccccc1)c1ccccc1 |  | 7.94 µM (active)
9 | Cc1sc(NC(=O)C2CCCCC2C(=O)O)c(C(N)=O)c1C (configuration not stated) | 14.4% [at 2.29 µM] | 
10 | CCOC(=O)C[C@@H](C(=O)OCC)[C@@H]1CCCCC1=O | -10.4% [at 11.4 µM] | 
11 | C/C(=N\NC(=O)CSCc1ccc(Cl)cc1)c1ccc2c(c1)OCCO2 |  | 14.1 µM (active)
12 | COc1cc2c(c(O)c1OC)C(=O)C(OC)CCC2 (configuration not stated) | -10.9% | 
13 | C[C@@H]1/C=C\CC(=O)OC[C@H](C)C(=O)N2CCC[C@@H]2C(=O)OC1 | -18.8% [at 11.4 µM] | 
14 | CCCCNC(=O)CCn1c(=S)[nH]c2cc3c(cc2c1=O)OCO3 |  | 3.98 µM (active)
15 | O=c1c(-c2cc(F)cc(F)c2)nc2cncnc2n1-c1ccccc1 | -35.4% | 
16 | Cc1ccc(S(=O)(=O)N[C@@H]2COC(=O)C/C=C\[C@H](C)COC(=O)N[C@@H](C)C(=O)C/C=C\[C@H]2C)cc1 |  | 3.16 µM (active)
17 | O=C(c1ccncc1)N1CCC2(CCCN(Cc3ccncc3)C2)CC1 |  | 5.01 µM (active)
18 | CC(=O)c1cccc(NC(=O)Cc2ccc3c(c2)CCCC3)c1 | -26.1% | 
19 | COc1cc2c(C(=O)NCc3ccc(C)o3)cn(CC(C)C)c(=O)c2cc1OC | -15.9% [at 2.29 µM] | 
20 | CCOC(=O)CN(C(=O)CCC(=O)Nc1cc(C)on1)C(C(=O)NC1CCCC1)c1cccnc1 (configuration not stated) | -13% [at 2.29 µM] | 
21 | CCCNC(=O)OC[C@@H]1O[C@H](CCO/N=C\C[C@H]2C=C[C@H](OC(C)=O)[C@@H](COC(C)=O)O2)C=C[C@@H]1Oc1ccc(OC)cc1 |  | 3.98 µM (active)
22 | Nc1nc(CSc2nnnn2-c2ccc(Cl)cc2)nc(N2CCOCC2)n1 |  | 3.98 µM (active)
23 | Cc1ccccc1-c1cc(NCc2cccnc2)ncn1 |  | 10 µM (active)
24 | Cc1nonc1NC(=O)OCCN1CCOC1=O | 1.72% | 
25 | C[C@@H](NCc1cc(Br)cc2[nH]c(=O)c(=O)[nH]c12)P(=O)(O)O | -3.25% | 

Row | SMILES | activity, negative = inhibition | AC50
26 | Cc1cccc(OCCCC(=O)Nc2ccccc2C(F)(F)F)c1 |  | 14.1 µM (active)
27 | O=c1nc(N2CCCCCC2)nc(N2CCCCCC2)[nH]1 | -19.4% | 
28 | CCNc1ncc2nc(CCc3ccccc3)c(=O)n(CCC#N)c2n1 |  | 15.8 µM (active)
29 | COc1ccccc1-c1cc(-n2ccnc2)ncn1 |  | 0.316 µM (active)
30 | CCC(=O)Nc1ccc(C(=O)NNC(=O)c2cccs2)cc1 | -7.4% | 
31 | CC(=O)Nc1ccc2c(c1)OCCOCCOc1cc(NC(C)=O)ccc1OCCOCCOCCO2 | -17.9% | 
32 | Cc1ccc(OCc2ccc(C(=O)Nc3nccs3)o2)cc1C |  | 11.2 µM (active)
33 | COC(=O)c1c(C)[nH]c(C)c1C(=O)c1ccccc1Cc1ccccc1 |  | 1 µM (active)
34 | CCc1cc2c(nc1CC)CCN(CC/C(C)=N/O[C@@H](C)c1cn([C@@H]3COC[C@@H]3O)nn1)C2 | -5.44% [at 11.4 µM] | 
35 | C(=C\c1nnc(-c2cccs2)o1)/c1ccccc1 | -17.5% | 
36 | CCOC(=O)c1sc2c(c1C)c(=O)c(C(=O)OCC)cn2CC | -3.84% | 
37 | COc1ccc(/C=C(/C(=O)Nc2ccccc2C(=O)NC(C)C)c2ccccc2)cc1 |  | 11.2 µM (active)
38 | COC(=O)CCCC(=O)O | -18.6% [at 11.4 µM] | 
39 | OC1CC2CC[C@H](C1)N2CCCN1c2ccccc2Sc2ccc(Cl)cc21 (some centres not stated) | -4.29% [at 11.4 µM] | 
40 | CCn1c(-c2ccc(N(C)C)cc2)nc2ccccc21 |  | 10 µM (active)
41 | COc1ccc(CNc2nc(-c3ccccc3CN(C)C)nc3ccccc23)c(OC)c1 |  | 7.94 µM (active)
42 | C=C(C)C1CC=C(C)/C(=N/NC(=O)c2ccc(NC(=O)c3cccc(C)c3)cc2)C1 (configuration not stated) |  | 12.6 µM (active)
43 | COc1cccc([C@@H]2Oc3ccc(OC)cc3/C(=N/O[C@@H](C)c3cc(-c4c(C)cc(C)cc4C)no3)[C@@H]2O)c1 |  | 1.58 µM (active)
44 | CN1CCC2(CC1)C1CN(C)CC=C1C(C#N)=C(N)C2(C#N)C#N (configuration not stated) | -27.5% | 
45 | N=C1SCC(=O)N1c1nc(-c2ccccc2)cs1 | 0.753% [at 2.29 µM] | 
46 | COc1ccc(N2C(=O)CSC2c2cccc(F)c2)c(OC)c1 (configuration not stated) |  | 12.6 µM (active)
47 | COCCn1c(=O)c(-c2ccccc2)nc2cnc(Nc3ccccc3)nc21 |  | 12.6 µM (active)
48 | C=CCn1c(SCC)nc2sc3c(c2c1=O)CCc1ccccc1-3 | -8.25% [at 2.29 µM] | 
49 | O=C(c1cnccn1)N1CCC2(CCCN(c3ncccn3)C2)CC1 |  | inactive
50 | O=C(CCN1CCCCC1)N1CCc2c([nH]c3ccccc23)[C@H]1c1cccnc1 | -11.2% [at 11.4 µM] | 

Row | SMILES | activity, negative = inhibition | AC50
51 | CCOC(=O)c1[nH]c2ccc(OC)cc2c1NC(=O)c1ccc2c(c1)OCO2 |  | 1.41 µM (active)
52 | Cc1ccc(CNC(=O)C2CCCN2C(=O)NCc2ccccc2)cc1 (configuration not stated) |  | 3.55 µM (active)
53 | CCn1c(=O)[nH]c2cc(Cl)c(Cl)cc21 |  | 12.6 µM (active)
54 | CCC(=S)/C=C1\Sc2ccccc2N1CCCS(=O)(=O)O | 19.1% | 
55 | Clc1ccc(CSC2=NCCN2)cc1Cl | -8.56% [at 11.4 µM] | 
56 | CC(=O)N1CCC2(CCCN(c3ncccn3)C2)CC1 | 5.39% | 
57 | COc1ccc2[nH]c3cc4c(=O)c5cc(OC)ccc5[nH]c4cc3c(=O)c2c1 | -0.294% [at 11.4 µM] | 
58 | Cc1cc(Br)ccc1NCc1ccccn1 |  | 15.8 µM (active)
59 | COc1ccc(S(=O)(=O)NCc2ccc(C(=O)N3CCN(c4ccccn4)CC3)cc2)cc1 |  | 15.8 µM (active)
60 | CN(C)CCNc1nc2c(c(=O)n(C)c(=O)n2C)n1C | -5.65% [at 11.4 µM] | 
61 | CC(C)Oc1ccc(CSC(=N)N)cc1 |  | inactive
62 | CCCNC(=O)N1N=C(c2ccc(N)cc2)c2cc3c(cc2[C@H]1C)OCO3 |  | 1.26 µM (active)
63 | Cc1ccc(C(=O)NC(=S)Nc2cccc3nsnc23)cc1 | -8.47% | 
64 | CC(=O)N1CCC2(CC1)CCN(c1ccccn1)CC2 | -3.11% | 
65 | COc1ccc(-n2c(N)c(C(=O)NCc3ccco3)sc2=S)cc1 |  | 25.1 µM (active)
66 | CC(C)c1ccc2nc3sc(C(=O)N4CCc5ccccc5C4)c(N)c3cc2c1 | 6.07% [at 2.29 µM] | 
67 | CC(=O)c1ccc(NC(=O)C2CC(c3ccc(F)cc3)=NO2)cc1 (configuration not stated) | -15.6% | 
68 | O=C(O)Cc1nn(Cc2ccc(Br)cc2F)c(=O)c2ccccc12 | 1.75% | 
69 | CC(C)(C)NC[C@@H](O)c1ccc(O)c(CO)n1 | 2.12% [at 11.4 µM] | 
70 | Nc1nc(N)c(N=Nc2ccc(C(=O)O)c(O)c2)c(N)n1 | -18% [at 11.4 µM] | 
71 | CN(C)CC(O)COc1cccc(OCC(O)CN(C)C)c1 (configuration not stated) |  | inactive
72 | COc1ccccc1CNc1ncncc1-c1cccc(NS(C)(=O)=O)c1 |  | 0.251 µM (active)
73 | O=C(c1csnn1)N1CCC2(CCCN(c3ccccc3)C2)CC1 |  | 12.6 µM (active)
74 | CCC#CCOCC(=O)Nc1ccccc1 | 19.9% | 
75 | CN1CCc2c(cc(O)c(O)c2Cl)[C@H](c2cccc(Cl)c2)C1 | 19.4% | 

Row | SMILES | activity, negative = inhibition | AC50
76 | O=C(Nc1ccccc1)N(Cc1ccccc1)CC(O)C(F)(F)F (configuration not stated) | -16% | 
77 | COc1ccc(CCNC(=O)c2nnn(CC(=O)Nc3ccccc3C)c2N)cc1OC |  | 12.6 µM (active)
78 | CCNc1ncc2nc(-c3ccccc3)c(=O)n(C)c2n1 | -26.1% | 
79 | Cn1c(=O)c2cn(-c3ccccc3)cc2n(C)c1=O | -2.19% [at 11.4 µM] | 
80 | O=S(=O)(c1cnccc1N1CCN(CCO)CC1)N1CCCC1 |  | 3.98 µM (active)
81 | CC(C(=O)NC1CCCC1)N(C(=O)c1ccc(-c2ccccc2)[nH]1)c1ccccc1F (configuration not stated) |  | 3.98 µM (active)
82 | COc1ccc2[nH]cc(CCNc3cc(-c4ccccc4C)ncn3)c2c1 |  | 5.01 µM (active)
83 | O=C(O)C12CC3(C(=O)O)CC(C(=O)O)(CC(C(=O)O)(C1)C3=O)C2=O | -8.55% [at 11.4 µM] | 
84 | Cc1nc(S(=O)(=O)c2cccc(Cl)c2)nc2c1CCC2 | 18.2% [at 2.29 µM] | 
85 | COc1ccc(CNc2ncnc3ccc(-c4c(C)noc4C)cc23)c(OC)c1 |  | 3.16 µM (active)
86 | CCCCNC(=O)CSc1nc2cc(OC)c(OC)cc2c(=O)n1Cc1ccc(OC)cc1 |  | 2.82 µM (active)
87 | Cc1cnc(CNc2ncnc3ccc(-c4ccccc4C)cc23)cn1 |  | 3.98 µM (active)
88 | CC(=O)COc1ccc2c(C)c(C)c(=O)oc2c1 | -1.64% [at 2.29 µM] | 
89 | N#Cc1cccc(NC(=O)N2CC[C@@]3(CCCN(C(=O)c4ccncc4)C3)C2)c1 |  | 15.8 µM (active)
90 | N#Cc1cc2[nH]c(=O)c(=O)[nH]c2cc1[N+](=O)[O-] | -23% | 
91 | CCN1C(=O)[C@H]2[C@H]3[C@H](O)[C@H](O)C/C(=N/OC[C@@H](O)[C@H]4O[C@H]5OC(C)(C)O[C@H]5[C@@H]4O)[C@@H]3CC[C@@H]2C1=O | -16.2% [at 11.4 µM] | 
92 | O=C1C2C3c4ccccc4C(c4ccccc43)C2C(=O)N1c1nc(-c2ccccc2)cs1 (configuration not stated) | 0.59% [at 2.29 µM] | 
93 | COC(=O)N1CCC2(CCCN(C(=O)Nc3ccccc3)C2)CC1 | -23.6% | 
94 | Cc1cccc(OCCn2c(-c3ccco3)nc3ccccc32)c1 |  | 10 µM (active)
95 | FC(F)(F)c1cc(CN2CC3(CCNCC3)C2)cc(C(F)(F)F)c1 | -20.6% | 
96 | CCc1c(C)nc(N)n2c(SCC(=O)Nc3ccccc3)nnc12 |  | 17.8 µM (active)
97 | COCCNC(=O)CSc1nc2ccc(N3CCOCC3)cc2c(=O)n1Cc1ccc(OC)cc1 |  | 5.01 µM (active)
